This is an account of results in PubChem BioAssay AID1345083 (National Center for Advancing Translational Sciences (NCATS), 2018).

Each structure is given as a SMILES string. The campaign covered roughly 94,000 compounds. About 6,200 (6.6%) were called active. Roughly 31% stayed inconclusive and do not appear here. Shown is part of a subset that was picked to be rich in actives. Unmarked numbers belong to inactive results. The call rests on the fitted dose curve; in most records, active means well fitted inhibition curve with a large enough effect; inconclusive means small, poorly fitted or top-dose-only effect; inactive means flat fitted curve, though single readings scatter.
On the % scale 0 is the no-effect control and ±100 the full control effect; potency means the concentration at half of the fitted maximal effect.

The nature of the assay: Cytotoxic Profiling in HEK 293 Cell Line of Diverse Libraries Using Quantitative High-Throughput Screening. Further: nearly all actives have a fitted effect of over 60% in size. Particulars: HEK 293 viability, ATP luminescence (CellTiter-Glo), 48-72 h; series mostly up to 115 µM; activity change, negative = cytotoxicity: at the top concentration. Summed up: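 Viability of HEK 293 cells, plated at 250 cells/well, was judged by cellular ATP after compound treatment for 48 or 72 hr. Luminescence was imaged 10 min after CellTiter-Glo addition at room temperature.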
For orientation: In ATP-based viability assays light output follows the ATP content of the culture.
As for `CN(C)C(=O)C1CN(C(=O)c2ccccc2Cl)CC12CCOCC2` (stereo not drawn), the “activity change, negative = cytotoxicity” value is -0.809%.

In the case of `CCOCC(=O)N1CC(c2nc(CCOc3cccc(C)c3)no2)C1`, the “activity change, negative = cytotoxicity” value is -25.3%.

As to `COc1cccc(N2C(=O)NC(=NC3CCCC3)C23CCN(C(=O)c2ccc(C)cc2)C3)c1` (stereo not drawn), the “activity change, negative = cytotoxicity” value is -2.27%.

For `CN(C)CCNC(=O)C[C@@H]1c2nc(NC(=O)c3ccc(C(C)(C)C)cc3)sc2C[C@@H]2[C@](C)(CO)[C@H](O)CC[C@]21C`, the Potency is 31.6 µM (active). On the same count and under the same terms, the result for `CCn1nccc1C(=O)N1CCC2(CC1)CC(N(Cc1ccc(F)cc1)C1CC1)CCO2` (stereo not drawn) reads 39.8 µM (active). With `O=C(c1ccc2c(c1)N(C(=O)c1ccccc1)CC2)N1CCN(c2ccc(Cl)cc2)CC1`, the Potency is 31.6 µM (active).

Consider `Cc1ccccc1CN1CCc2ncc(C(=O)NCCOc3ccccc3)n2CC1`, for which the Potency is 79.4 µM (active). `CN(C)S(=O)(=O)N1C[C@@H]2CC[C@H](C1)N(Cc1ccccc1C#N)C2`: the “activity change, negative = cytotoxicity” value was -13.7%. For the compound `COc1cccc(CC(=O)N2CCC(CC3CC3)(NC(=O)c3ccccc3)CC2)c1`, the “activity change, negative = cytotoxicity” value is -16.1%. With `CNC(=O)C(C)(C)N1CCC[C@H]1C(=O)N(C)Cc1ccccc1`, the “activity change, negative = cytotoxicity” value is -29.2% [at 172 µM].

On to `O=C(Cc1ccc(F)cc1)N1CCOCC2(CN(Cc3ccccc3)C2)C1`, for which the Potency is 39.8 µM (active). `Cc1cc(C(=O)N2CCC(N3C(=O)C(OCC4CC4)C34CCOCC4)CC2)nn1C` (stereo not drawn): the “activity change, negative = cytotoxicity” value is -6.69%. The same measure, in the same setting: the result for `CC(C)C(=O)N1CCC(OC2CCN(Cc3ccccc3)CC2)CC1` reads -18.1%. The same measure, in the same setting: the result for `CNC(=O)[C@@H]1CN(C(=O)c2ccc(F)c(Cl)c2)C[C@H]1CO` reads -13.9%. Regarding `COc1ccc(CCNC(=O)C2CC(=O)N(c3n[nH]c4cccc(F)c34)C2)cc1` (stereo not drawn), the “activity change, negative = cytotoxicity” value was 8.78%. On the same count and under the same terms, the result for `Cc1nnc([C@H]2CCN(Cc3ccc(F)cc3)C2)o1` reads 2.67% [at 230 µM].

`COc1ccc(C(=O)N2CCOC3(CCN(C(=O)CN)CC3)C2)cc1`: the result was inactive. Take `O=C(c1ccc2cc[nH]c2c1)N1CCCN(c2cc(-c3ccc(Cl)cc3)[nH]n2)CC1`: the Potency is 39.8 µM (active).

In the case of `COc1ccc(NC(=O)O[C@@H]2CO[C@H]3[C@@H]2OC[C@@H]3NC(=O)NC2CCCCC2)cc1`, the “activity change, negative = cytotoxicity” value is -27.6% [at 172 µM]. Turning to `CSc1ccc(CNC(=O)c2cc3c(N4CCSCC4)nc(C)cn3n2)cc1`, the “activity change, negative = cytotoxicity” value is -26%. With `Cc1cc(S(=O)(=O)N2CCC(n3cnnc3C(C)C)CC2)ccc1F`, the “activity change, negative = cytotoxicity” value is -7.71%. Still for that read-out and setting: the result for `COc1cccc(CNC(=O)c2cc(-c3ccc(Cl)nc3)nc3c2cnn3C)c1` reads -8.6%; that for `O=C(N[C@@H]1CN(Cc2cccnc2)C[C@H]1CO)c1cccnc1`, -8.4%. On the same count and under the same terms, the result for `Cc1ccccc1C(=O)NCc1c[nH]c2ncccc12` reads -4.04% [at 172 µM]. For `NC(=O)c1cccnc1OC1CCN(Cc2cccnc2)CC1`, the “activity change, negative = cytotoxicity” value is -1.27%. The same measure, in the same setting: the result for `CC(=O)N1CCCC2(C1)CN(C)c1ccc(C(=O)NC3CC3)cc12` (stereo not drawn) reads 4.11% [at 172 µM]. For `O=C(C1CCN([S+](=O)([O-])c2cccc(C(F)(F)F)c2)CC1)N1CCC(N2CCCC2=O)CC1`, the “activity change, negative = cytotoxicity” value is -5.24%. With `COC(=O)N1CCN2C[C@@H](C(N)=O)[C@H](c3ccccc3)[C@H]2C1`, the “activity change, negative = cytotoxicity” value was -27.2%. Still for that read-out and setting: the result for `CSc1cccc(CN(C)C(=O)CC2COCCN2)c1` (stereo not drawn) reads -17.4%.

With `O=C(NC1CC1)c1ccc(N2CC3CC(C2)[C@H]2CCCC(=O)N2C3)nc1` (stereo partly drawn), the “activity change, negative = cytotoxicity” value is -6.11%.

As to `O=C1Nc2ccc(-c3ccccc3)cc2C(=O)N2C[C@H](O)C[C@@H]12`, the “activity change, negative = cytotoxicity” value is -41.1% [at 172 µM]. On the same count and under the same terms, the result for `Cn1c(CNC(=O)Cn2nc3c(cc2=O)CCCC3)nc2ccccc21` reads -0.627%. Take `CN1CC(C(=O)NCc2ccccc2)NC1=O` (stereo not drawn): the “outcome” value was “inactive [at 172 µM]”. For the compound `O=C(O)CCc1cc2n(n1)CCCN(C(=O)CN1CCOC1=O)C2`, the “activity change, negative = cytotoxicity” value is -3.14%.

For `c1ccc(CO[C@@H]2CO[C@H]3[C@@H]2OC[C@@H]3n2nnnc2SCc2ccco2)cc1`, the Potency is 89.1 µM (active). Consider `CN(Cc1ccc(-c2ccccc2)cc1)C(=O)c1ccccc1F`, for which the Potency was 89.1 µM (active).

For `CNC(=O)c1cc(C)nc2onc(C3CCN(C(=O)c4ccc(C(F)(F)F)cc4)C3)c12` (stereo not drawn), the “activity change, negative = cytotoxicity” value was -23.2%. On to `COCCNC(=O)c1cnc2n[nH]c(-c3ccccc3OC)c2n1`, for which the “activity change, negative = cytotoxicity” value is -20.1% [at 172 µM]. Turning to `CN(CCc1noc(C2CN(S(=O)(=O)c3ccccc3)C2)n1)C(=O)c1ccncc1`, the “activity change, negative = cytotoxicity” value was -17.8%. For the compound `O=C(NCc1ccco1)C1CCCN(c2cnn(Cc3ccccc3)c(=O)c2)C1` (stereo not drawn), the “activity change, negative = cytotoxicity” value was -10.3%. Turning to `O=C(NCc1ccncc1)C1CC(=O)N(c2n[nH]c3cccc(F)c23)C1` (stereo not drawn), the “activity change, negative = cytotoxicity” value was -11%.

`Cc1ncc(C(=O)N2CCCC(c3cc(N4CCOCC4)nc(C)n3)C2)cn1` (stereo not drawn): the “activity change, negative = cytotoxicity” value is -4.68%. The same measure, in the same setting: the result for `O=C(O)c1ccc2c(c1)CC(=O)N2Cc1cccc(F)c1` reads 4.64%; that for `CCOc1ncccc1C(=O)N1CCN(Cc2ccccc2)CC(O)C1` (stereo not drawn), -16.2%. For `O=C(c1cccc(N2CCNC2=O)c1)N1CC(=O)N(C2CCCCC2)CC(OCc2ccccc2)C1` (stereo not drawn), the “activity change, negative = cytotoxicity” value was 21.7%. The same measure, in the same setting: the result for `Cn1ncc2c(C(=O)Nc3ccc(F)cc3)cc(-c3ccc(Cl)cc3Cl)nc21` reads 0.727%; that for `N#Cc1ccc(-c2nc(C(=O)NC3CCCCCC3)no2)cc1`, 5.1%; that for `CC(=O)N1Cc2ccccc2CC2(CCCN(Cc3ccncc3)C2)C1` (stereo not drawn), -1.66%. As to `CCOC(=O)c1cccc(NC(=O)c2ccc3c(c2)N(C)C2CCCCN2C3=O)c1` (stereo not drawn), the Potency is 35.5 µM (active).

Take `O=C(NCCc1ccccc1)c1ccc2oc(-c3cccnc3)nc2c1`: the “activity change, negative = cytotoxicity” value was -15.5%. Still for that read-out and setting: the result for `CC(C)CN1CCN(C2CCOC3(CCN(S(=O)(=O)c4cccs4)CC3)C2)CC1` (stereo not drawn) reads -11.3%. Regarding `O=C(c1c(OCC2CC2)cc(=O)n2c1CCOCC2)N1CCCCCC1`, the “activity change, negative = cytotoxicity” value is -9.09%. `CC1=C[C@@H](CN2CCCC2)[C@H](C(C)C)C[C@H]1Cc1nnc(-c2ccc([N+](=O)[O-])cc2)o1`: the Potency is 35.5 µM (active). For `CN(C)C(=O)N1CCN(C(=O)c2cccc(-c3ccccn3)c2)CC1`, the “activity change, negative = cytotoxicity” value was -14.7% [at 172 µM]. In the case of `O=C(NC1CCCN(c2cc(-c3ccc(Cl)cc3)[nH]n2)C1)c1ccccc1F` (stereo not drawn), the Potency is 44.7 µM (active).

In the case of `CCOC(=O)c1cn(C2CN(S(=O)(=O)c3cccc(F)c3)C2)nn1`, the “activity change, negative = cytotoxicity” value is -18.3%.

On to `Cn1ncc2c(C(=O)NCc3ccc(F)cc3F)cc(-c3ccccc3C(F)(F)F)nc21`, for which the Potency is 31.6 µM (active). For the compound `CC(=O)Nc1ccc2c(c1)nc1n2[C@@H](CNCc2ccncc2F)COC1`, the “activity change, negative = cytotoxicity” value is 4.05% [at 172 µM].

On to `Fc1ccc(Nc2nc(-c3ccccc3F)no2)cc1`, for which the Potency is 39.8 µM (active). In the case of `CNC(=O)[C@@H]1C[C@@H](O)CN1C1CCN(C(=O)c2ccc(OC)c(F)c2)CC1`, the “activity change, negative = cytotoxicity” value was 1.95%.

Consider `Cc1ccc(-c2cn3cc(C(=O)NCc4cccnc4)nc3s2)cc1`, for which the Potency was 44.7 µM (active).

With `COc1ccc(CC(=O)N2CCC(Cc3nc(-c4ccccc4)no3)CC2)cc1OC`, the Potency is 35.5 µM (active). For `O=C(C[C@@H]1CCNC[C@@H]1Cc1cc(-c2ccc(F)cc2)on1)NCCN1CCOCC1`, the “activity change, negative = cytotoxicity” value was -4.57% [at 172 µM].
